Reference: PubChem BioAssay (Tox21)
Inconclusive results are not listed. Calls of active or inactive are those of the source. The call rests on the fitted dose curve; in most records, active means well fitted curve in the direction sought with a large enough effect in the repeat runs; inconclusive means weak or mixed curves; inactive means no such curve, though single readings can be large; an effect the other way counts as inactive or inconclusive.

Assays:
[1] = A CellTox Green Cytotoxicity Assay to monitor cytotoxicity in HepG2 cells - 0 hour (AID 1224882); further: nearly all actives have a fitted effect of over 35% in size
Outline: (§1)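 Real-time cytotoxicity: fluorescence of a cell-impermeant cyanine dye binding DNA of dead HepG2 cells, measured repeatedly (0–40 h) during compound exposure at 37 C. Cells seeded 600/well with reagent, dosed after 5 h.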

[2] = A CellTox Green Cytotoxicity Assay to monitor cytotoxicity in HepG2 cells - 32 hour (AID 1224883); further: nearly all actives have a fitted effect of over 50% in size; further: potency means the concentration at half of the fitted maximal effect
Outline: as §1

[3] = A CellTox Green Cytotoxicity Assay to monitor cytotoxicity in HEK293 cells - 8 hour (AID 1224884); further: nearly all actives have a fitted effect of over 35% in size
Outline: (§2)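 Fluorescence from a DNA-binding dye excluded by viable cells was measured repeatedly in the same HEK293 wells (600 cells/well) during continuous compound exposure at 37 C. Each assay gives one read point: 0, 8, 16, 24, 32 or 40 h.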

[4] = qHTS RealTime-Glo MT Cell Viability Assay in HepG2 cells - 16 hour (AID 1224885); further: nearly all actives have a fitted effect of over 50% in size
Outline: (§3)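 Cell number in HepG2 cultures estimated from NanoLuc luminescence generated by metabolic reduction of a prosubstrate by living cells. The homogeneous, nonlytic format allowed repeated reads at 0, 8, 16, 24, 32 and 40 h of compound exposure.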

[5] = qHTS RealTime-Glo MT Cell Viability Assay in HEK293 cells - 24 hour (AID 1224886); further: top concentration of the series differs between compounds; nearly all actives have a fitted effect of over 50% in size
Outline: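 Homogeneous bioluminescent viability format in HEK293 cells (600 cells/well). Following 5 h at 37 C/5% CO2, 23 nL compound was pintooled; the signal was measured repeatedly during 40 h incubation.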

[6] = qHTS RealTime-Glo MT Cell Viability Assay in HEK293 cells - 8 hour (AID 1224887); further: top concentration of the series differs between compounds; nearly all actives have a fitted effect of over 50% in size
Outline: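 Luminescence, which tracks viable cell number through reduction of the prosubstrate to a NanoLuc substrate, was read over continuous 37 C culture. Cells (600/well) were premixed with reagent and rested 5 h before 23 nL of compound in DMSO was pinned.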

[7] = A CellTox Green Cytotoxicity Assay to monitor cytotoxicity in HEK293 cells - 16 hour (AID 1224888); further: nearly all actives have a fitted effect of over 35% in size
Outline: as §2

[8] = qHTS RealTime-Glo MT Cell Viability Assay in HepG2 cells - 0 hour (AID 1224889); further: nearly all actives have a fitted effect of over 50% in size
Outline: as §3

[9] = qHTS assay to identify small molecule antagonists of the estrogen receptor alpha (ER-alpha) signaling pathway using the BG1 cell line in the presence of 0.1 nM 17-beta-estradiol - cell viability counter screen (AID 1259241); further: nearly all actives have a fitted effect of over 40% in size
Outline: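 VM7Luc4E2 cells (endogenous ER-alpha, 4×ERE-luciferase), hormone-starved 5 days in charcoal-stripped FBS, were treated with compounds plus 0.1 nM 17beta-estradiol for 22 hr at 37C; viability read in same wells as CellTiter-Fluor live-cell protease fluorescence.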

[10] = A CellTox Green Cytotoxicity Assay to monitor cytotoxicity in HepG2 cells - 8 hour (AID 1224890); further: nearly all actives have a fitted effect of over 45% in size
Outline: as §1
On the % scale 0 is the no-effect control and ±100 the full control effect.

CC1=CC(=O)/C(=C(/C)O)C(=O)O1
inactive: Potency [1] | Potency [2] | Potency [3] | Potency [4] | Potency [5] | Potency [6] | Potency [7] | Potency [8] | Potency [9]

CCCCCCCCCCCCCCC1CO1 (stereo unspecified)
inactive: Potency [1] | Potency [2] | Potency [3] | Potency [4] | Potency [5] | Potency [6] | Potency [7] | Potency [8] | Potency [9]

Cc1cc(NC(=O)C(=O)O)cc(C)c1Oc1ccc(O)c2c1CCC2
inactive: Potency [1] | Potency [2] | Potency [3] | Potency [4] | Potency [5] | Potency [6] | Potency [7] | Potency [10] | Potency [9]

CCN(CCO)CCCC(C)Nc1ccnc2cc(Cl)ccc12 (stereo unspecified)
inactive: cytotoxicity [1] 10% [at 6.97 µM] | cytotoxicity increase [2] 10.8% [at 6.97 µM] | cytotoxicity increase [3] 0.302% [at 6.97 µM] | activity change, negative = cytotoxic [4] 4.27% [at 6.97 µM] | activity change, negative = cytotoxicity [5] -0.518% [at 6.97 µM] | activity change, negative = cytotoxicity [6] 0.498% [at 6.97 µM] | activity change [7] -1.57% [at 6.97 µM, hits give high values] | activity change, negative = cytotoxicity [8] 5.1% [at 6.97 µM] | activity change, negative = cytotoxicity [9] -6.05% [at 8.39 µM]

CCCCCCOC(=O)CCC
inactive: Potency [1] | Potency [2] | Potency [3] | Potency [4] | Potency [5] | Potency [6] | Potency [7] | Potency [8] | Potency [9]

CC(C)(C)c1ccc(OCC2CO2)cc1 (stereo unspecified)
inactive: Potency [1] | Potency [2] | Potency [3] | Potency [4] | Potency [5] | Potency [6] | Potency [8] | Potency [10] | Potency [9]

CN1CCC(=C2c3ccccc3C=Cc3ccccc32)CC1
inactive: Potency [1] | Potency [3] | Potency [4] | Potency [5] | Potency [6] | Potency [7] | Potency [10] | Potency [9]
active: Potency [2] 26.8 µM

NC1CCN(c2nc3c(cc2F)c(=O)c(C(=O)O)cn3-c2ccc(F)cc2F)C1 (stereo unspecified)
inactive: Potency [1] | Potency [2] | Potency [3] | Potency [4] | Potency [5] | Potency [6] | Potency [7] | Potency [8] | Potency [10] | Potency [9]

C=C(C)C(=O)OCCOc1ccccc1
inactive: Potency [1] | Potency [2] | Potency [3] | Potency [4] | Potency [5] | Potency [6] | Potency [7] | Potency [8] | Potency [9]

Cc1c(Cn2ccnc2)c2ccccc2n1CCC(=O)O
inactive: Potency [1] | Potency [2] | Potency [3] | Potency [4] | Potency [5] | Potency [6] | Potency [7] | Potency [8] | Potency [9]

Cc1cc(CC(=O)O)c(C)n1-c1ccc(Cl)cc1
inactive: Potency [1] | Potency [2] | Potency [3] | Potency [4] | Potency [5] | Potency [6] | Potency [7] | Potency [8] | Potency [9]

CCCCC(CC)COCCCN (stereo unspecified)
inactive: Potency [1] | Potency [2] | Potency [3] | Potency [4] | Potency [6] | Potency [7] | Potency [8] | Potency [10] | Potency [9]

CCOC(=O)C1=NN(c2ccccc2)C(=O)C1
inactive: Potency [1] | Potency [2] | Potency [3] | Potency [4] | Potency [5] | Potency [6] | Potency [7] | Potency [8] | Potency [9]

CC(C)(C)c1cc(CCC(=O)OCC(COC(=O)CCc2cc(C(C)(C)C)c(O)c(C(C)(C)C)c2)(COC(=O)CCc2cc(C(C)(C)C)c(O)c(C(C)(C)C)c2)COC(=O)CCc2cc(C(C)(C)C)c(O)c(C(C)(C)C)c2)cc(C(C)(C)C)c1O
inactive: Potency [1] | Potency [2] | Potency [3] | Potency [4] | Potency [5] | Potency [6] | Potency [7] | Potency [8] | Potency [9]

CCCCCCCCCCCCCCCCCBr
inactive: cytotoxicity [1] -6.85% [at 15.8 µM] | cytotoxicity increase [2] -10.1% [at 15.8 µM] | cytotoxicity increase [3] -3.41% [at 15.8 µM] | activity change, negative = cytotoxic [4] -3.91% [at 15.8 µM] | activity change, negative = cytotoxicity [5] -0.166% [at 15.8 µM] | activity change, negative = cytotoxicity [6] 2.84% [at 15.8 µM] | activity change [7] -5.91% [at 15.8 µM, hits give high values] | activity change, negative = cytotoxicity [8] -6.2% [at 15.8 µM] | activity change, negative = cytotoxicity [9] 5.52% [at 19 µM]

CC(=O)N(CC(=O)N(C)C)c1ccccc1
inactive: Potency [1] | Potency [2] | Potency [3] | Potency [4] | Potency [5] | Potency [6] | Potency [7] | Potency [8] | Potency [9]

Cn1c(NCCN(CCO)CCCc2ccc([N+](=O)[O-])cc2)cc(=O)n(C)c1=O
inactive: Potency [1] | Potency [2] | Potency [3] | Potency [4] | Potency [5] | Potency [6] | Potency [7] | Potency [8] | Potency [9]

Oc1ccc(O)c2c(O)cccc12
inactive: Potency [1] | Potency [2] | Potency [3] | Potency [4] | Potency [5] | Potency [7] | Potency [8] | Potency [10] | Potency [9]

C=CC(=O)OCCOC(=O)CCC(=O)O
inactive: Potency [1] | Potency [2] | Potency [3] | Potency [4] | Potency [6] | Potency [7] | Potency [8] | Potency [10] | Potency [9]

Nc1ccc(C(=O)Nc2ccccc2N)cc1
inactive: Potency [1] | Potency [3] | Potency [4] | Potency [6] | Potency [7] | Potency [8] | Potency [10] | Potency [9]
active: Potency [2] 7.56 µM
